Compounds without any hit were thinned out: in the full panel of roughly 83,000, 20% have a hit.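 Step 1: grow cells in 96-well plates. Step 2: add test compound at a single concentration. Step 3: incubate 48 h. Step 4: record percent growth.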 Calls of active or inactive are those of the source. Rule for the calls: active = growth percent below 10; inactive = the rest.
Key:
Assay in all cases: NCI-60 one-dose screen, 48 h (100 = growth as untreated, 0 = no growth, -100 = all killed)
Settings in all cases: 10 µM unless noted
[1] = test system: BT-549 breast
[2] = test system: MDA-MB-435 melanoma
[3] = test system: SW-620 colon
[4] = test system: MCF7 breast
[5] = test system: HCT-116 colon
[6] = test system: HCC-2998 colon
[7] = test system: KM12 colon

Measured: growth

Cc1cccc2nc3c(n12)C(=O)C(=O)c1ccccc1-3
inactive: [1] 78.6% | [3] 79.4% | [4] 47.9% | [5] 38.7% | [6] 115% | [7] 90.6%
active: [2] -86%

COc1ccc(C(=O)c2cc(OC)c(OC)c(OC)c2)cc1OC(=O)CCl
active: [2] -13.2% | [7] 7.22%
inactive: [1] 16.2% | [3] 29.9% | [4] 15.9% | [5] 10.7% | [6] 26.3%

COc1ccc(N(C)c2nc(Cl)nc3ccn(C)c23)cc1
active: [1] -4.36% | [2] -26.4% | [5] -7.01% | [7] 5.77%
inactive: [3] 21.9% | [4] 13.6% | [6] 15.8%

C#C[C@@]1(O)[C@@H](CO)O[C@@H](n2cc(Br)c3c(N)ncnc32)[C@@H]1O
active: [1] -45.5% | [3] -0.395% | [4] -18.4% | [5] 3.16% | [6] -22% | [7] 8.07%
inactive: [2] 14.6%

COc1ccccc1Nc1nnc(-c2ccc(Cl)cc2)o1
inactive: [1] 56.9% | [3] 20.9% | [4] 17.1% | [5] 34.1% | [6] 82% | [7] 23.9%
active: [2] -5.9%

O=C(O)c1cn(C2CC2)c2cc(N3CCN(C(=O)CSc4nnc(-c5ccc(Cl)cc5)n4-c4ccccc4)CC3)c(F)cc2c1=O
inactive: [1] 99.1% | [2] 102% | [3] 109% | [4] 110% | [5] 103% | [6] 102% | [7] 103%

O=C1CC(c2ccc(O)c(O)c2)Oc2cc(O)c([C@@H]3O[C@H](CO)[C@@H](O)[C@H](O)[C@H]3O)c(O)c21 (stereo not given in full)
inactive: [1] 102% | [2] 105% | [3] 98.4% | [4] 108% | [5] 93.9% | [6] 108% | [7] 109%

CCOC(=O)CC[C@H](NC(=O)c1ccc(NC)c2ccccc12)C(=O)OCC
inactive: [1] 100% | [2] 105% | [3] 93.6% | [4] 94.7% | [5] 92% | [6] 115% | [7] 103%

CC1CCCN(CCCCCOc2ccc3oc4ccc(Cl)cc4c(=O)c3c2)C1 (stereo not given)
inactive: [1] 80.3% | [2] 25.1% | [3] 56.6% | [4] 60.8% | [5] 32.2% | [6] 78.3% | [7] 59.4%

Cc1c(Br)cccc1NC(=O)c1sc2nc3c(cc2c1N)CN(Cc1ccccc1)CC3
active: [2] -42.9%
inactive: [1] 29.3% | [3] 18.4% | [4] 14.9% | [5] 16.8% | [6] 41.1% | [7] 23.5%

Cc1ccc(C(=O)/C(=C/c2ccc([N+](=O)[O-])cc2)S(=O)Cc2ccccc2)cc1 (stereo not given)
active: [3] 2.41% | [4] 1.83% | [5] -59.2%
inactive: [1] 45.8% | [2] 19.7% | [6] 74.8% | [7] 23.1%

Nc1c(C(=O)Nc2cccc3ccccc23)sc2nc3c(cc12)COCC3
inactive: [1] 51.3% | [3] 24.9% | [4] 18.7% | [5] 26.3% | [6] 85.5% | [7] 40.7%
active: [2] -1.93%

c1ccc2c3c([nH]c2c1)C(c1ccc(C2NCCc4c2[nH]c2ccccc42)cc1)NCC3 (stereo not given)
active: [2] -91.6% | [3] -80% | [4] -81.2% | [5] -91.7% | [6] -64.8% | [7] -62%
inactive: [1] 86.9%

NC[C@@H]1CCN(c2cc3c(cc2F)c(=O)n(N)c(=O)n3Cc2ccc(-c3ccccc3)cc2)C1
inactive: [1] 69.3% | [2] 76.6% | [3] 84.2% | [4] 79.4% | [5] 65.3% | [6] 96% | [7] 96.9%

COc1ccc(NC(=O)Nc2ccc(Nc3nc(C)cc(Nc4ccc(C)cc4)n3)cc2)cc1
active: [1] 3.93% | [2] -97.5% | [3] -62% | [4] -63.8% | [5] -91.6% | [6] -74.6% | [7] -88.1%

COc1cc2cc(c1Cl)N(C)C(=O)C[C@H](OC(=O)[C@H](C)N(C)C(=O)CCS)C[C@]1(C)O[C@H]1[C@H](C)[C@@H]1C[C@@](O)(NC(=O)O1)[C@H](OC)/C=C/C=C(\C)C2
active: [2] -16.4% | [5] 2.39% | [6] 8.58%
inactive: [1] 21.9% | [3] 18.5% | [4] 11.4% | [7] 16.1%

NC(=O)c1ccc(C2C3=C(CCCC3=O)OC3=C2C(=O)c2ccccc2C3=O)cc1 (stereo not given)
inactive: [1] 81.4% | [3] 12% | [6] 77.7% | [7] 44.1%
active: [2] -87.4% | [4] -28.8% | [5] 1.17%

COCCOCCOCc1n(Cc2ccc3ccccc3c2)c2ccccc2[n+]1Cc1ccc2ccccc2c1
active: [1] 1.44% | [2] 7.86% | [4] 7.6% | [7] -25.9%
inactive: [3] 18.9% | [5] 20.1% | [6] 17.8%

CCCCC1=c2c([nH]c3ccc(OC)cc23)=NC2C=CC=NC12 (stereo not given)
inactive: [1] 98.9% | [2] 93.4% | [3] 98.5% | [4] 13.5% | [5] 74.8% | [6] 97.1% | [7] 38.9%

C#C[C@@]1(O)[C@@H](CO)O[C@@H](n2cc(I)c3c(N)ncnc32)[C@@H]1O
inactive: [2] 14.6%
active: [1] -13.2% | [3] 0.663% | [4] 1.73% | [5] 0.762% | [6] -35.3% | [7] 9.88%

C=C(C)[C@@H]1CC[C@]2(C(=O)OCCOCCOCC[P+](c3ccccc3)(c3ccccc3)c3ccccc3)CC[C@]3(C)[C@H](CC[C@@H]4[C@@]5(C)CC[C@H](OC(=O)C(Cl)Cl)C(C)(C)[C@@H]5CC[C@]43C)[C@@H]12
active: [1] -89.4% | [2] -62.5% | [3] 5.87% | [4] 1.7% | [5] -84.1% | [7] -55.7%
inactive: [6] 12.1%

N#Cc1c(-c2ccc(F)cc2)nc(N/N=C/c2c[nH]c3ccccc23)nc1N1CCOCC1
inactive: [1] 75.5% | [2] 77.2% | [4] 51.5% | [5] 44.3% | [6] 59% | [7] 40%
active: [3] 7.62%

COC1=CC=CC2(OC)C3(O)CCCc4cccc(c43)N3C(=O)COC132 (stereo not given)
inactive: [1] 103% | [2] 103% | [3] 103% | [4] 96.3% | [5] 89.7% | [6] 103% | [7] 105%

CCN1CCN(Cc2ccc(NC(=O)c3cccc(C#Cc4cccc5[nH]nc(N)c45)c3)cc2C(F)(F)F)CC1
active: [1] 3.52% | [2] -91.2% | [3] -76% | [4] -77.8% | [5] -96.5% | [6] -87.4% | [7] -75%

C(=C\c1cn(-c2ccccc2)nc1-c1ccccc1)/c1nnc(-c2c[nH]c3ccccc23)o1
inactive: [1] 81% | [2] 49% | [3] 45.8% | [4] 34.3% | [5] 24.7% | [6] 97.3% | [7] 37.9%

O=CN1N=C(c2ccc(F)cc2)CC1c1cccc(Nc2ccnc3cc(C(F)(F)F)ccc23)c1 (stereo not given)
inactive: [1] 44.3% | [2] 58.2% | [3] 79.1% | [4] 25.3% | [5] 41.8% | [6] 76.3% | [7] 55.9%

CCc1c(C(=O)N[C@@H](C(=O)OCc2ccccc2)C(C)O)[nH]c2ccc(Cl)cc12 (stereo not given in full)
inactive: [1] 90.8% | [2] 87.9% | [3] 54.4% | [4] 65.6% | [5] 18.9% | [6] 101% | [7] 77.3%

COc1ccc2nc(-c3ccc(OC)c(OC)c3)cc(-c3nnc(SCC(=O)Nc4ccc(C(C)=O)cc4)o3)c2c1
inactive: [1] 102% | [2] 103% | [3] 103% | [4] 94.9% | [5] 89.7% | [6] 111% | [7] 102%

O=c1[nH]nc(-c2ccccc2)c2sc(NC(=S)Nc3ccc(Cl)cc3)nc12
inactive: [1] 92.6% | [2] 103% | [3] 98.1% | [4] 74.9% | [5] 87.8% | [6] 107% | [7] 90%

COc1cc(C)ccc1Oc1nc(Nc2ccc(N3CCOCC3)cc2)ncc1N=Cc1cc(C(F)(F)F)cc(C(F)(F)F)c1
inactive: [1] 89.4% | [2] 65.1% | [3] 80.5% | [4] 46.4% | [5] 47.6% | [6] 91.6% | [7] 55.3%
